These results are taken from PubChem BioAssay.

Structures are written as SMILES. Where “and” joins values, the source holds several entries; their conditions need not be identical. Equal entries are not always repeated. Calls of active or inactive are those of the source.

The test system of test [1] is Plasmodium falciparum Sir2 (PF13_0152, Sir2A). As to the kind of experiment: pfSir2 binders on small-molecule microarrays, primary screen, biochemical, small-molecule microarray, 635 nm fluorescence (AID 1098).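 Also: score merges spot fluorescence intensity with its signal-to-noise ratio.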 The following applies: small-molecule microarray binding, fluorescence 635 nm; higher = more signal.
The nature of test [2]: small-molecule microarray binders of probe aDKK1, primary screen, biochemical, biotinylated probe, 635/667 nm fluorescence (AID 1099).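 Also: score merges 667nm spot fluorescence with signal to noise across triplicate slides.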 The following applies: higher = more signal.
Test [3] in a line: small-molecule microarray binders of probe aCHRDL2, primary screen, biochemical, biotinylated probe, 635/667 nm fluorescence (AID 1100). The following applies: higher = more signal.
A short description of test [4]: splicing luciferase reporter signal modulators, primary screen, spliceosome inhibition project, cell-based, HEK293, splice +/- reporter (AID 1101).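 Also: HEK293 cells carrying a splicing-competent luciferase reporter gene; test concentration not given here.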 The following applies: luminescence, 24 h, higher = more signal, called active from +8 up or from −8 down. A general note: Reporter assays use an easily measured gene product as a stand-in for the process of interest.
Test [5] has as its target Fibroblast growth factor 10 (Homo sapiens) (UniProt O15520). As to the kind of experiment: FGF10 binders on small-molecule microarrays, primary screen, biochemical, small-molecule microarray, 635 nm fluorescence (AID 1102). The following applies: FGF10 binding, fluorescence 635 nm, higher = more signal.
The test system of test [6] is glycogen synthase kinase-3 (GSK3A per assay name; protocol says GSK3B). As to the kind of experiment: GSK3 binders on small-molecule microarrays, primary screen, biochemical, small-molecule microarray, 635 nm fluorescence, GSK3A (AID 1103). Also: the record names both GSK3A and GSK3B. The following applies: small-molecule microarray binding, fluorescence 635 nm; higher = more signal.
Test [7] concerns the target Epidermal growth factor receptor (Homo sapiens) (UniProt P00533). As to the kind of experiment: EGFR binders on small-molecule microarrays, primary screen, biochemical, small-molecule microarray, 635 nm fluorescence (AID 1104).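 Also: score merges 667 nm emission intensity with spot signal to noise over triplicate slides.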 The following applies: EGFR binding, higher = more signal.
Test [8] has as its target Follistatin-related protein 3 (Homo sapiens) (UniProt O95633). The test is described as follows: FSTL3 binders on small-molecule microarrays, primary screen, biochemical, small-molecule microarray, 635 nm fluorescence (AID 1105).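 Also: score merges emission near 667 nm and signal to noise per printed spot across three slides.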 The following applies: FSTL3 binding, higher = more signal.
Test [9] addresses Dickkopf-related protein 1 (Homo sapiens) (UniProt O94907). As to the kind of experiment: DKK1 binders on small-molecule microarrays, primary screen, biochemical, small-molecule microarray, 635 nm fluorescence scan (AID 1106).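 Also: score merges emission near 667 nm with signal to noise over three replicate slides.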 The following applies: DKK1 binding, higher = more signal.
The subject of test [10] is Inhibin beta A chain (activin A). The test is described as follows: INHBA (activin A) binders on microarrays, primary screen, biochemical, small-molecule microarray, 635 nm fluorescence scan (AID 1107).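 Also: mouse activin A protein probed at 4.33 µg/mL on printed slides; score merges bound-protein fluorescence near 667 nm with spot signal-to-noise.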 The following applies: small-molecule microarray binding, higher = more signal.
Test [11] has as its system Human papillomavirus type 1a protein E7 (residues 44-93). As to the kind of experiment: HPV1a E7 fragment binders on microarrays, primary screen, biochemical, small-molecule microarray, residues 44-93, 635 nm fluorescence (AID 1108).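 Also: E7 fragment applied at 1 µg/mL in TBST for 1 h at 4 C; score combines spot fluorescence with its signal to noise ratio.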 The following applies: small-molecule microarray binding, fluorescence 635 nm; higher = more signal.
Test [12] in a line: modulators of HCV replicon luciferase signal, primary screen, HCV replication inhibitor project, Huh7 cells, luciferase reporter (AID 1109).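 Also: huh7 hepatoma cells harbouring a luciferase neomycin HCV replicon reporter; luciferase luminescence as measure of HCV replicon replication; test concentration not given here.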 The following applies: 48 h, higher = more signal. On the technique in general: A replicon is a self-replicating genome or part of one, used to study replication in cells.
Test [13] addresses Left-right determination factor 2 (Homo sapiens) (UniProt O00292). As to the kind of experiment: LEFTY2 binders on small-molecule microarrays, primary screen, biochemical, small-molecule microarray, 635 nm fluorescence scan (AID 1110). The following applies: LEFTY2 binding, higher = more signal.
Test [14] deals with Calmodulin-1 (Homo sapiens) (UniProt P0DP23). The test is described as follows: CALM1 binders on microarrays, EGTA buffer, profiling panel, biochemical, small-molecule microarray, Cy5-labelled CALM1 (AID 1111).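 Also: labelled calmodulin applied in Tris saline Tween buffer holding calcium plus EGTA and DTT.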 The following applies: Cy5-CALM1 binding fluorescence, higher = more signal.
Test [15] shares this target. The test is described as follows: calcium-bound CALM1 binders on microarrays, profiling panel, artefact control for SMM control-protein annotation, biochemical, small-molecule microarray, Cy5-labelled CALM1, plus calcium (AID 1112).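 Also: score merges spot fluorescence with signal to noise from triplicate slides.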 The following applies: Cy5-CALM1 binding fluorescence, higher = more signal.
Test [16] is described as follows: small-molecule microarray binders of probe aWnt5a, primary screen, biochemical, biotinylated probe, 635/667 nm fluorescence (AID 1113).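 Also: score merges 667 nm fluorescence intensity with signal-to-noise per printed feature.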 The following applies: higher = more signal.
Test [17] can be described thus: small-molecule microarray binders of probe aShh, primary screen, biochemical, biotinylated probe, 635/667 nm fluorescence (AID 1114).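 Also: probe is biotin-labelled aShh protein from a stem cell growth factor screen; measures binding of labelled protein to compounds printed on the slide; score merges feature fluorescence at 667 nm with signal-to-noise.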 The following applies: higher = more signal.
The nature of test [18]: small-molecule microarray binders of probe aNog, primary screen, biochemical, biotinylated probe, 635/667 nm fluorescence (AID 1115).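 Also: probe is biotinylated aNog protein used at 0.15 µg/mL for 1 h at 4 C; z-score combines 667 nm fluorescence of each spot with its signal to noise.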 The following applies: higher = more signal.
In test [19] the target is Torsin-1A-interacting protein 1 (Homo sapiens) (UniProt Q5JTV8). As to the kind of experiment: LAP1 binders from COS7 cell lysate, primary screen, small-molecule microarray, 635/667 nm fluorescence (AID 1116). The following applies: COS7-hLAP1 lysate binding, 635 nm fluorescence, higher = more signal.
Sequence of Torsin-1A-interacting protein 1 (Homo sapiens) (Q5JTV8 whole entry, looked up): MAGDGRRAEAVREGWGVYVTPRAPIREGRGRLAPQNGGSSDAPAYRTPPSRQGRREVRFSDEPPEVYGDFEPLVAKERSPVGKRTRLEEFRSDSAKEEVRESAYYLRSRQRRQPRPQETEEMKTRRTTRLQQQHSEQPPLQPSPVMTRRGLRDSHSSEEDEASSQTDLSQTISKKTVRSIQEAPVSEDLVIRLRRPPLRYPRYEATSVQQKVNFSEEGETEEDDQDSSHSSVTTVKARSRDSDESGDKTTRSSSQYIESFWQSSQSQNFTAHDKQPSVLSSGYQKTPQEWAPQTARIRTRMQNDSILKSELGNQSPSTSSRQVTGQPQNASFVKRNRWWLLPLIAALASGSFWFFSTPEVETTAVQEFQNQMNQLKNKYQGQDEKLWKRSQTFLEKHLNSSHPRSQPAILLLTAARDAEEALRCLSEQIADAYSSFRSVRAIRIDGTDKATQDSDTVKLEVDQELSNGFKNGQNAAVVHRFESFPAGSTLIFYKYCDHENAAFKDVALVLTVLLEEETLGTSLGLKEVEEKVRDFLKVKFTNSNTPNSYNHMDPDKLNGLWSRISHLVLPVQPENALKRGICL
Test [20] concerns the target Alpha-bungarotoxin (Bungarus multicinctus) (UniProt P60615). As to the kind of experiment: alpha-bungarotoxin binders on microarray, profiling panel, artefact control for SMM control protein annotation, biochemical, small-molecule microarray, Alexa647 label, 635/667 nm fluorescence (AID 1117). The following applies: alpha-BTX-A647 binding fluorescence, higher = more signal.

Sequence of Dickkopf-related protein 1 (Homo sapiens) (O94907 whole entry, looked up): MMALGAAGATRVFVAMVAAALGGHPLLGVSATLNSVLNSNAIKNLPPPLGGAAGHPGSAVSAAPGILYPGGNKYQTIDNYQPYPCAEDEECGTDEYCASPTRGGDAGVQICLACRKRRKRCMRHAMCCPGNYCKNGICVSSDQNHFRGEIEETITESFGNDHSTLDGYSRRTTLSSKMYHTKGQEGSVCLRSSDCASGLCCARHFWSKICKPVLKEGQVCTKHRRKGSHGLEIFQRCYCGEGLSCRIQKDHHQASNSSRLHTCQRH
Sequence of Left-right determination factor 2 (Homo sapiens) (O00292 whole entry, looked up): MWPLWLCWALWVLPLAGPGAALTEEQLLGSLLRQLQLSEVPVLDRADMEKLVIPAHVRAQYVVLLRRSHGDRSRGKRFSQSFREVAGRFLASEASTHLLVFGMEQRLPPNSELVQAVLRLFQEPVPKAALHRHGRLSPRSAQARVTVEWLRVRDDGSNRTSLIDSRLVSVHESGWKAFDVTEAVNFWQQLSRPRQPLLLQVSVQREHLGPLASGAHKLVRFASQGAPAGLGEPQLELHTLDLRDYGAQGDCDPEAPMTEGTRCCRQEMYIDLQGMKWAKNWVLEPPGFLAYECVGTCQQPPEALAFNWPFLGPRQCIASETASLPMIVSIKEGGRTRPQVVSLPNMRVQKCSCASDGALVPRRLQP
Sequence of Follistatin-related protein 3 (Homo sapiens) (O95633 whole entry, looked up): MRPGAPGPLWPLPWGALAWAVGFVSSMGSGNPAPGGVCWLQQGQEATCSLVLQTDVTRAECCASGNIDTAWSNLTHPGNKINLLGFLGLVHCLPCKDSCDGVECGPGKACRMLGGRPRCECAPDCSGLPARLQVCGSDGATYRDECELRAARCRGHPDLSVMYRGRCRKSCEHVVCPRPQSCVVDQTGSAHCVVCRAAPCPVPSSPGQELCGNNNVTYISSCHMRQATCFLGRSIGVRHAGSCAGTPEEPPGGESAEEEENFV
Sequence of Epidermal growth factor receptor (Homo sapiens) (P00533 whole entry, looked up): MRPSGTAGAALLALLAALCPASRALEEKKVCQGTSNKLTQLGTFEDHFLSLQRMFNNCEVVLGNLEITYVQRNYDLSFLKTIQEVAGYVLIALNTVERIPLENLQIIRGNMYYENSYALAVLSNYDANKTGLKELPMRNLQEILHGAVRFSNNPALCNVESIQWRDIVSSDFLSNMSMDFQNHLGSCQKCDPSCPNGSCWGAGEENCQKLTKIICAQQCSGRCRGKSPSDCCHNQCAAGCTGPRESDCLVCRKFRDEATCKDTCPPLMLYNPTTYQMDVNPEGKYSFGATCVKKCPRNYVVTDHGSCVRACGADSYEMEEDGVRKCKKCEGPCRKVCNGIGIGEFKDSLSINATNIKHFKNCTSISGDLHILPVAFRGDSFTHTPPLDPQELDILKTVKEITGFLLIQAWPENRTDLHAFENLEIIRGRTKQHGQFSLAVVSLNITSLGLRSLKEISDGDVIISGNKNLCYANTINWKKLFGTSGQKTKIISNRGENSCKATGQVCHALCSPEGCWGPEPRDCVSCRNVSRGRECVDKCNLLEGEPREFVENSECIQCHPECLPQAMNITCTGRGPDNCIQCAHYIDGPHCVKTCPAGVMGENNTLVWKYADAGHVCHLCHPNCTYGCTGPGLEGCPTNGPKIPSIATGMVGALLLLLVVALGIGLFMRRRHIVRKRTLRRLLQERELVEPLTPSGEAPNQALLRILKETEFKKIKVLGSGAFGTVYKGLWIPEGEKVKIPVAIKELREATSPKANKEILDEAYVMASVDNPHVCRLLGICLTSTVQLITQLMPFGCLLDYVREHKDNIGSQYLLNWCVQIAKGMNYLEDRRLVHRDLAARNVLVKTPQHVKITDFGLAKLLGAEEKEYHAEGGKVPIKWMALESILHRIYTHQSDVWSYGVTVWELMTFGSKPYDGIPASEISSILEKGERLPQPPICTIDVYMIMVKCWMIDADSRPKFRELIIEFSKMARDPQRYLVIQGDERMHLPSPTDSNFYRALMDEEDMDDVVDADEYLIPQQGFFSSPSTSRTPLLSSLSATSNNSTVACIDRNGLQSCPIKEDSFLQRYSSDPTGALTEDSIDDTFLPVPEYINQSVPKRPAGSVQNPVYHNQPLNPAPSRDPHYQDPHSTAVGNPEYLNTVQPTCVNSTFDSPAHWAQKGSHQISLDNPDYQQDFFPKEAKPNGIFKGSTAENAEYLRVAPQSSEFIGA
Sequence of Alpha-bungarotoxin (Bungarus multicinctus) (P60615 whole entry, looked up): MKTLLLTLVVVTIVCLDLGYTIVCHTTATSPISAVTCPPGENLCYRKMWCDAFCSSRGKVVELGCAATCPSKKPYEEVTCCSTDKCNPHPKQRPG
Sequence of Fibroblast growth factor 10 (Homo sapiens) (O15520 whole entry, looked up): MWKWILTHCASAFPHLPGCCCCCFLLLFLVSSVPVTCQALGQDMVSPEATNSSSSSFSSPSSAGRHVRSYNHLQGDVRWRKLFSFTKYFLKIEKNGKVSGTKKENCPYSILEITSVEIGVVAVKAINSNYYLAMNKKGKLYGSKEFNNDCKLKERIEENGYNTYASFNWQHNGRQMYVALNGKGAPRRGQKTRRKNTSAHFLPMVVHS

Take `COC(=O)c1c2oc(c1C(=O)OC)C(=O)N[C@@H](Cc1ccccc1)Cn1cc(nn1)C1(CCCCC1)NC(=O)N[C@H](CO)CC2`: the composite z-score in [1] was 0.582 and 0.45; in test [2], 0.407 and -0.327; in test [3], -0.287 and -0.366; in [5], 1.16 and 0.505; in [6], 0.86 and 0.41; in test [7], 0.158 and 0.198. For the same molecule, the composite z-score in [8] is 0.794 and 0.388; in test [9] it was 0.749 and 0.194; in test [10], 0.728 and -0.0236; in [11] it was 0.773 and 0.664; in [13], 0.564 and 0.328; in [14] it was 0.0754 and -0.157. In addition, the composite z-score in test [15] was 0.0102 and -0.607; in [16], -0.0403 and -0.0924; in test [17] it was 0.0684 and -0.0904; in test [18] it was -0.0604 and 0.149; in test [19], 2.36 and 0.399; in test [20], 1.53 and 0.281. For the same molecule, the z-score is -0.55 (inactive) and -1.56 (inactive) in test [4]; -0.16 and -0.583 in test [12].

For `COC(=O)C1=C(C)N(Cc2ccccc2)C2=C3C(=O)CCC[C@@H]3[C@@](O)(C(=O)OC)C(=O)N2[C@@H]1c1ccccc1`, the composite z-score in test [1] was 0.464 and -0.773; in test [2], 0.0021 and -0.0015; in test [3] it was -0.334 and -0.299; in [5] it was 0.887 and 0.389; in [6] it was 0.379 and 0.224; in test [7], 0.459 and 0.433. For the same molecule, the composite z-score in [8] is 0.843 and 0.284; in test [9], 0.641 and 0.516; in test [10], 0.177 and 0.506; in test [11], -0.0225 and -0.0706; in test [13], 0.278 and 0.372; in test [14], -0.255 and -0.674. The composite z-score in test [15] is -0.361 and -0.0671; in test [16], -0.144 and -0.0185; in test [17] it was -0.182 and 0.187; in test [18], -0.424 and 0.0775; in test [19] it was 0.617 and 0.179; in test [20], 0.187 and -0.503. Besides, the z-score was 0.732 (inactive) and -1.28 (inactive) in test [4]; -0.571 and -2.09 in [12].

For the molecule `CO[C@@H]1COC(=O)CC=C[C@H](C)[C@@H](NS(=O)(=O)c2ccc(C)cc2)COC(=O)CC=C[C@@H]1C`, the composite z-score in test [1] was 0.462 and 1.72; in [2] it was -0.378 and -0.3; in test [3] it was -0.823 and -0.867; in [5], 0.819 and 0.365; in test [6], 0.875 and 0.415; in [7], 0.858 and 0.943. The composite z-score in test [8] is 1.32 and 1.4; in test [9], 0.597 and 1.3; in test [10], -0.113 and 1.32; in test [11], 0.494 and -1.3; in [13] it was 0.687 and 0.845; in [14], -0.653 and -0.748. Moreover, the composite z-score is -1.02 and -1.12 in [15]; -0.101 and -0.126 in test [16]; 0.0121 and -0.156 in test [17]; -0.23 and -0.289 in [18]; 0.149 and 0.483 in [19]; 1.15 and -0.0808 in test [20]. Also, the z-score in test [4] was -0.338 (inactive) and -0.57 (inactive); in test [12], -1.06 and -1.76.

`C=CC[C@@H](O)c1ccc(OCCO)cc1`: the composite z-score is 0.153 and 0.572 in [1]; -0.458 and -0.292 in [2]; 0.644 and 0.889 in test [3]; -0.906 and -0.929 in test [5]; 0.512 and -0.567 in test [6]; -0.798 and -1.61 in [7]. Moreover, the composite z-score in [8] was 0.132 and -0.565; in [9], -0.751 and -1.58; in test [10] it was -0.911 and -1.46; in test [11], -1.68 and -0.85; in test [13] it was -0.301 and -1.81; in test [14], -1 and -1.27. For the same molecule, the composite z-score in [15] is -0.166 and -0.74; in test [16] it was -0.184 and -0.247; in test [17], -0.138 and -0.0626; in test [18], -0.435 and -0.201; in test [19], 0.141 and -0.598; in [20], -0.416 and 1.32. The z-score is -1.87 (inactive) and -2.09 (inactive) in test [4]; 1.71 and 1.54 in test [12].

As to `C=CCN(C(=O)C1N(c2c(Cl)cccc2CO)C(=O)C2C(C(=O)O)C3C=CC21O3)C(C)(C)C` (stereo not given), the composite z-score in [1] was 0.769 and -1.57; in test [2], -0.525 and -0.241; in [3], -0.269 and 0.798; in [5], -0.788 and -1.43; in test [6], -1.39 and -0.911; in test [7], -1.85 and -0.913. Further, the composite z-score is -0.332 and 0.322 in [8]; -2.02 and -2.22 in test [9]; -0.918 and -0.985 in [10]; -0.375 and -1.73 in [11]; -2.64 and -2.81 in test [13]; -0.68 and -0.347 in test [14]. Also, the composite z-score in test [15] is -0.0519 and 0.673; in [16], -0.334 and -0.28; in [17], -0.544 and -0.123; in [18], 0.793 and -0.124; in test [19], -0.879 and -1.71; in test [20], -1.09 and -1.44. Further, the z-score in test [4] was -0.859 (inactive) and -1.07 (inactive); in [12], -0.892 and -0.519.

Consider `COC(=O)C1=C(C)N(Cc2ccccc2)[C@]23O[C@](C(=O)OC)(C(=O)N2[C@@H]1c1ccccc1)[C@H]1C(=O)N(C)C(=O)[C@H]13`, for which the composite z-score was 0.626 and 0.336 in test [1]; 0.0479 and 0.177 in [2]; -0.284 and -0.474 in test [3]; 0.408 and 0.827 in test [5]; 0.933 and 0.452 in test [6]; 0.473 and 0.427 in test [7]. The composite z-score in test [8] is 0.645 and 0.82; in test [9], 0.415 and 0.942; in test [10], -0.338 and 0.137; in test [11] it was 0.866 and 0.534; in test [13] it was 1.15 and 0.687; in test [14] it was 0.949 and -0.202. The composite z-score is 0.29 and -0.107 in test [15]; -0.16 and -0.0165 in test [16]; -0.237 and 0.165 in test [17]; -0.108 and -0.0008 in test [18]; 0.384 and 0.73 in test [19]; 0.0312 and -0.0037 in test [20]. Moreover, the z-score in test [4] was -1.03 (inactive) and -1.27 (inactive); in test [12], -1.01 and 0.238.
